# Test results as given in PubChem BioAssay (EPA / NIEHS).
# Several values for one entry are separate records, joined by “and”; a condition that tells them apart may be missing. Equal entries are not always repeated. Records with an inconclusive call do not appear. Activity calls are given as the source filed them. Rule for the calls, unless noted: active = hit-call score of the fitted dose curve at least 0.9, where 1 is the maximum; inactive = score below 0.9.
# Experiments:
# [1] = tested on: SRY-box transcription factor 2 (SOX2) Protein Expression, Deisenroth Lab, SOX2 (gene 6657); assay: CCTE_Deisenroth_DEVTOX-GLR_Endo_SOX2: CCTE's DevTox GLR-Endo Assay Evaluation of SRY-box transcription factor 2 (SOX2) Protein Expression, Deisenroth Lab (AID 2284412; active = hit-call score of the fitted dose curve at least 0.9, where 1 is the maximum)
# Method in brief: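 RUES2-GLR human pluripotent cells were seeded 24 h, then differentiated 48 h with two chemical exposures 24 h apart. Cells were fixed, nuclei stained and imaged by high-content microscopy. Endpoint is %SOX2+ cells over cell count, minus 0.2% DMSO control; 10-point series 1 nM–200 uM.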
# [2] = tested on: SRY-box transcription factor 17 (SOX17) Protein Expression, Deisenroth Lab, SOX17 (gene 64321); assay: CCTE_Deisenroth_DEVTOX-GLR_Endo_SOX17: CCTE's DevTox GLR-Endo Assay Evaluation of SRY-box transcription factor 17 (SOX17) Protein Expression, Deisenroth Lab (AID 2284413)
# Method in brief: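 Endpoint: % change in SOX17+ fraction (SOX17+ cells / cell count) vs 0.2% DMSO solvent control. RUES2-GLR reporter cells, 48 h endoderm differentiation, two doses at 24 h intervals, high-content fluorescence imaging, 5 fields/well.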
# [3] = tested on: Brachyury (BRA) Protein Expression, TBXT (gene 6862); assay: CCTE_Deisenroth_DEVTOX-GLR_Endo_BRA: CCTE's DevTox GLR-Endo Assay Evaluation of Brachyury (BRA) Protein Expression, Deisenroth Lab (AID 2284417)
# Method in brief: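 RUES2-GLR human pluripotent cells, seeded 24 h, then differentiated 48 h in defined media with two chemical exposures 24 h apart (10-point series, 1 nM - 200 uM). Fixed, nuclear-stained, imaged; endpoint is percent BRA+ cells minus 0.2% DMSO control.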
# [4] = CCTE_Deisenroth_DEVTOX-GLR_Endo_CellCount: Viability Assessment in CCTE's DevTox GLR-Endo Assay, Deisenroth Lab (AID 2284420)
# Method in brief: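 RUES2-GLR pluripotent cells seeded 24 h, then differentiated 48 h in defined media with two chemical exposures 24 h apart. Nuclei counted by high-content imaging; 10-point 1 nM–200 uM series; percent change versus 0.2% DMSO.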
# [5] = tested on: SRY-box transcription factor 17 (SOX17) Protein Expression, Deisenroth Lab, SOX17 (gene 64321); assay: CCTE_Deisenroth_DEVTOX-GLR_Pluri_SOX17: CCTE's DevTox GLR-Pluri Assay Evaluation of SRY-box transcription factor 17 (SOX17) Protein Expression, Deisenroth Lab (AID 2284427; active = hit-call score of the fitted dose curve at least 0.9, where 1 is the maximum)
# Method in brief: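 RUES2-GLR pluripotent cells were induced toward endoderm over 48 h and received two compound doses 24 h apart, in a 10-point series from 1 nM to 200 uM. The percentage of SOX17+ cells among total cells was measured by high-content imaging and reported minus the 0.2% DMSO control.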
# [6] = tested on: SRY-box transcription factor 2 (SOX2) Protein Expression, Deisenroth Lab, SOX2 (gene 6657); assay: CCTE_Deisenroth_DEVTOX-GLR_Pluri_SOX2: CCTE's DevTox GLR-Pluri Assay Evaluation of SRY-box transcription factor 2 (SOX2) Protein Expression, Deisenroth Lab (AID 2284428)
# Method in brief: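 RUES2-GLR human pluripotent cells, two exposures 24 h apart over 48 h differentiation; 10-point series 1 nM - 200 uM. High-content imaging gives SOX2+ cells divided by cell count, reported as percent change versus 0.2% DMSO.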
# [7] = tested on: Brachyury (BRA) Protein Expression, Deisenroth Lab, TBXT (gene 6862); assay: CCTE_Deisenroth_DEVTOX-GLR_Pluri_BRA: CCTE's DevTox GLR-Pluri Assay Evaluation of Brachyury (BRA) Protein Expression, Deisenroth Lab (AID 2284429; active = hit-call score of the fitted dose curve at least 0.9, where 1 is the maximum)
# Method in brief: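 Human pluripotent RUES2-GLR cells, seeded 24 h, were differentiated 48 h in defined media with two chemical doses at 24-h intervals (10-point, 1 nM - 200 uM). Readout: percent BRA+ cells by fluorescent reporter imaging, minus 0.2% DMSO control.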
# [8] = CCTE_Padilla_ZF_Score.Tail: CCTE's 144 Hour Post-fertilization zebrafish Assay Score for Tail Malformation, Padilla Lab (AID 2284414)
# Protocol: (§1) CCTE_Padilla_ZF_Phenotype_Score is a whole embryo, multiplexed assay using zebrafish ova exposed for 144 hours post fertilization on a 96-well plate.CCTE_Padilla_ZF_Score.Tail is one of one assay component(s) measured or calculated from the CCTE_Padilla_ZF_Phenotype_Score assay. It is designed to make measurements of zebrafish development as detected with brightfield microscopy of developing zebrafish embryos.Data from the assay component CCTE_Padilla_ZF_Score.Tail was analyzed into 1 assay endpoints. This assay endpoint, CCTE_Padilla_ZF_Score.Tail, was analyzed in the positive analysis fitting direction relative to DMSO as the negative control and baseline of activity. Using a type of viability reporter, gain-of-signal activity can be used to understand changes in developmentals as they relate to the whole embryo. To generalize the intended target to other relatable targets, this assay endpoint is annotated to the zebrafish development intended target family, where the subfamily is lower trunk morphogenesis.
# (§2) Zebrafish husbandry: Wild type adult zebrafish (Danio rerio; undefined outbred stock obtained from Aquatic Research Organisms, Hampton, NH, 03842) were housed in an AAALAC-approved animal facility at 28C with a 14:10 h light: dark cycle (lights on at 08:30 h). Adult fish (2-3 females per male; density = 15-20 adults per tank) were kept in one of several 9-liter (L) flow-through colony tanks (Aquaneering Inc., San Diego, CA). All adults in a colony tank were placed in a 2 L (static) breeding tank (Aquatic Habitats, Apopka, FL) one hour prior to light onset. Typically, adults from two to three colony tanks were mated on the same day. Two hours after light onset the adults were returned to the colony tank. All embryos were gathered from each breeder tank, pooled, and placed in a 28C water bath for 2 h, followed by two washes with 0.06% bleach (v/v) in 10% Hanks' Balanced Salt Solution (13.7 mM NaCl 0.54 mM KCl, 25 uM Na2HPO4, 130 uM CaCl2 100 um MgSO4 and 420 um NaHCO3,), hereafter referred to as Hanks' solution, for 5 min in order to remove any residual bacteria or fungi. Immediately following washing, the embryos were examined, and healthy embryos were separated from dead or unfertilized eggs and moved into fresh Hanks'. Chemical exposures: Zebrafish embryos were exposed in 96-well plates. Between 6- and 8-hours post fertilization (hpf), healthy embryos (with chorions) were transferred, one embryo per well, into 96 well (0.5 mL) microtiter plates (Cell Culture-Treated, Flat-Bottom Microplate 96 well [Corning Costar, Kennebunk, ME; Cat 09-761-145]) filled with 200 uL of Hanks' solution. A random number generator was used to assign the order in which the rows of embryos were plated in 96 well plates each week. After plating, the embryos were dosed with 0.8 uL of the chemical dosing solution then immediately sealed with AlumaSeal II (Excel Scientific Inc, Victorville, CA) to prevent volatilization of the chemicals, and then placed in a leakproof secondary container. These containers were placed in an incubator maintained on a 14:10 h light: dark cycle at 26C for rearing. On 5 dpf, live larvae were gently moved out of the plate with test chemicals and into a new 96 well mesh plate (Millipore Corp., Bedford, MA) with just the Hanks' solution. Once within the mesh well plate, the animals were rinsed with 400 uL of fresh Hanks' three times, and then the plates were covered with a non-adhesive material (Microseal A, BioRad, Hercules, CA), plate lid added, and then plate sides wrapped in Parafilm (PM992, Bermis Company, Neenah, WI), and returned to the incubator. […]
# [9] = CCTE_Padilla_ZF_Score.Blood_pooling: CCTE's 144 Hour Post-fertilization zebrafish Assay Score for Blood Pooling, Padilla Lab (AID 2284415)
# Method in brief: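 Wild-type outbred zebrafish embryos, one per well in 10% Hanks', exposed from 6–8 hpf in sealed plates at 26C on 14:10 h light:dark, rinsed at 5 dpf. Blinded stereomicroscope scoring of blood pooling at 6 dpf; gain-of-signal versus DMSO.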
# [10] = CCTE_Padilla_ZF_Score.Any: CCTE's 144 Hour Post-fertilization zebrafish Assay Score for Any Mortality or Malformation, Padilla Lab (AID 2284416)
# Protocol: as §1, with “plate.CCTE_Padilla_ZF_Score.Any” for “plate.CCTE_Padilla_ZF_Score.Tail”, “CCTE_Padilla_ZF_Score.Any” for “CCTE_Padilla_ZF_Score.Tail”, “CCTE_Padilla_ZF_Score.Any,” for “CCTE_Padilla_ZF_Score.Tail,”, “embryonic morphogenesis and mortality.” for “lower trunk morphogenesis.”
# as §2
smiles,measurement,setting,value
C=CC(N)=O,outcome,[1],inactive
same,outcome,[2],inactive
same,outcome,[3],inactive
same,outcome,[4],inactive
same,outcome,[5],inactive
same,outcome,[6],inactive
same,outcome,[7],inactive
CC1=C2C[C@H]3[C@@H](CC=C4C[C@@H](O)CC[C@@]43C)[C@@H]2CC[C@]12O[C@@H]1C[C@H](C)CN[C@H]1[C@H]2C,outcome,[2],inactive
same,outcome,[3],inactive
same,outcome,[4],inactive
same,outcome,[5],inactive
same,outcome,[6],inactive
same,outcome,[7],inactive
O=C(O)C(F)(F)C(F)(F)C(F)(F)C(F)(F)C(F)(F)F,outcome,[8],inactive
same,outcome,[9],inactive
same,outcome,[10],inactive
O=C(O)C(F)(F)C(F)(F)C(F)(F)C(F)(F)C(F)(F)C(F)(F)C(F)(F)C(F)(F)C(F)(F)F,outcome,[8],inactive
same,outcome,[9],inactive
same,AC50,[10],10.7 µM (active)
O=S(=O)(O)C(F)(F)C(F)(F)C(F)(F)C(F)(F)C(F)(F)C(F)(F)F,outcome,[8],inactive
same,outcome,[9],inactive
same,AC50,[10],36.4 µM (active) and 34.4 µM (active)
NS(=O)(=O)C(F)(F)C(F)(F)C(F)(F)C(F)(F)C(F)(F)C(F)(F)C(F)(F)C(F)(F)F,outcome,[8],inactive
same,outcome,[9],inactive
same,AC50,[10],0.747 µM (active)
O=C(O)C(F)(F)C(F)(F)C(F)(F)C(F)(F)C(F)(F)C(F)(F)C(F)(F)C(F)(F)F,outcome,[8],inactive
same,outcome,[9],inactive
same,AC50,[10],29.1 µM (active)
O=S(=O)(O)C(F)(F)C(F)(F)C(F)(F)C(F)(F)F,outcome,[8],inactive
same,outcome,[9],inactive
same,outcome,[10],inactive
